Assay results from article PMC9911399, “Two distinct binding modes provide the RNA-binding protein RbFox with extraordinary sequence specificity”.
Numbering of substitutions follows the chain as printed; changes in the protein carry UniProt numbers. In all, about 16,000 sequences were measured (“ka relative to ugcaugu”: median about 0.0091, highest 2% from about 0.032 on). Shown is part of a subset that was picked to be rich in the highest values.

T1: RBFOX1 RRM (Homo sapiens, UniProt Q9NWB1 109-208)
T1 sequence: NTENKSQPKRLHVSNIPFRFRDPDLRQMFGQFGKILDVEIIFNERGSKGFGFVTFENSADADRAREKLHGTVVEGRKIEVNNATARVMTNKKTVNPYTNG

B1: CAGUGCA (DNA:RNA)
RNA: GGGAGACCGGAAUUCAGAUUGUCCCAGUGCAUUAAAUCCCGUCGUAGCCACCA
DNA 1: CAATCTGAATTCCGGTCTCCC
DNA 2: TGGTGGCTACGACGGGATT
B2: GCCCCCA (DNA:RNA)
RNA: B1 RNA with C25G, A26C, G27C, U28C, G29C
DNA 1: CAATCTGAATTCCGGTCTCCC
DNA 2: TGGTGGCTACGACGGGATT
B3: UAGUAAA (DNA:RNA)
RNA: B1 RNA with C25U, G29A, C30A
DNA 1: CAATCTGAATTCCGGTCTCCC
DNA 2: TGGTGGCTACGACGGGATT
B4: GAUAUAC (DNA:RNA)
RNA: B1 RNA with C25G, G27U, U28A, G29U, C30A, A31C
DNA 1: CAATCTGAATTCCGGTCTCCC
DNA 2: TGGTGGCTACGACGGGATT
B5: AGUAAAU (DNA:RNA)
RNA: GGGAGACCGGAAUUCAGAUUGUCCAGUAAAUUUAAAUCCCGUCGUAGCCACCA
DNA 1: CAATCTGAATTCCGGTCTCCC
DNA 2: TGGTGGCTACGACGGGATT
B6: GCCAUGG (DNA:RNA)
RNA: B5 RNA with A25G, G26C, U27C, A29U, A30G, U31G
DNA 1: CAATCTGAATTCCGGTCTCCC
DNA 2: TGGTGGCTACGACGGGATT
B7: GCAUUGG (DNA:RNA)
RNA: B1 RNA with C25G, A26C, G27A, G29U, C30G, A31G
DNA 1: CAATCTGAATTCCGGTCTCCC
DNA 2: TGGTGGCTACGACGGGATT
B8: CGCAUGG (DNA:RNA)
RNA: B5 RNA with A25C, U27C, A29U, A30G, U31G
DNA 1: CAATCTGAATTCCGGTCTCCC
DNA 2: TGGTGGCTACGACGGGATT
B9: CUUGGUG (DNA:RNA)
RNA: B1 RNA with A26U, G27U, U28G, C30U, A31G
DNA 1: CAATCTGAATTCCGGTCTCCC
DNA 2: TGGTGGCTACGACGGGATT
B10: AGGGUAG (DNA:RNA)
RNA: B5 RNA with U27G, A28G, A29U, U31G
DNA 1: CAATCTGAATTCCGGTCTCCC
DNA 2: TGGTGGCTACGACGGGATT
B11: GGGCUCU (DNA:RNA)
RNA: B5 RNA with A25G, U27G, A28C, A29U, A30C
DNA 1: CAATCTGAATTCCGGTCTCCC
DNA 2: TGGTGGCTACGACGGGATT
B12: ACCGGGC (DNA:RNA)
RNA: B5 RNA with G26C, U27C, A28G, A29G, A30G, U31C
DNA 1: CAATCTGAATTCCGGTCTCCC
DNA 2: TGGTGGCTACGACGGGATT
B13: GGGGCUC (DNA:RNA)
RNA: B5 RNA with A25G, U27G, A28G, A29C, A30U, U31C
DNA 1: CAATCTGAATTCCGGTCTCCC
DNA 2: TGGTGGCTACGACGGGATT
B14: GGGGCUG (DNA:RNA)
RNA: B5 RNA with A25G, U27G, A28G, A29C, A30U, U31G
DNA 1: CAATCTGAATTCCGGTCTCCC
DNA 2: TGGTGGCTACGACGGGATT
B15: CGGGCUC (DNA:RNA)
RNA: B1 RNA with A26G, U28G, G29C, C30U, A31C
DNA 1: CAATCTGAATTCCGGTCTCCC
DNA 2: TGGTGGCTACGACGGGATT
B16: GGGCUGU (DNA:RNA)
RNA: B5 RNA with A25G, U27G, A28C, A29U, A30G
DNA 1: CAATCTGAATTCCGGTCTCCC
DNA 2: TGGTGGCTACGACGGGATT
B17: CGGGGGC (DNA:RNA)
RNA: B1 RNA with A26G, U28G, C30G, A31C
DNA 1: CAATCTGAATTCCGGTCTCCC
DNA 2: TGGTGGCTACGACGGGATT
B18: CCCGGGC (DNA:RNA)
RNA: B1 RNA with A26C, G27C, U28G, C30G, A31C
DNA 1: CAATCTGAATTCCGGTCTCCC
DNA 2: TGGTGGCTACGACGGGATT
B19: CGGGCUG (DNA:RNA)
RNA: B1 RNA with A26G, U28G, G29C, C30U, A31G
DNA 1: CAATCTGAATTCCGGTCTCCC
DNA 2: TGGTGGCTACGACGGGATT
B20: UUUCUAU (DNA:RNA)
RNA: B5 RNA with A25U, G26U, A28C, A29U
DNA 1: CAATCTGAATTCCGGTCTCCC
DNA 2: TGGTGGCTACGACGGGATT
B21: UGCAUCU (DNA:RNA)
RNA: B5 RNA with A25U, U27C, A29U, A30C
DNA 1: CAATCTGAATTCCGGTCTCCC
DNA 2: TGGTGGCTACGACGGGATT
B22: AUCCGAU (DNA:RNA)
RNA: B5 RNA with G26U, U27C, A28C, A29G
DNA 1: CAATCTGAATTCCGGTCTCCC
DNA 2: TGGTGGCTACGACGGGATT
B23: ACAACUC (DNA:RNA)
RNA: B5 RNA with G26C, U27A, A29C, A30U, U31C
DNA 1: CAATCTGAATTCCGGTCTCCC
DNA 2: TGGTGGCTACGACGGGATT
B24: GCCAUCC (DNA:RNA)
RNA: B5 RNA with A25G, G26C, U27C, A29U, A30C, U31C
DNA 1: CAATCTGAATTCCGGTCTCCC
DNA 2: TGGTGGCTACGACGGGATT
B25: CGCUAUU (DNA:RNA)
RNA: B5 RNA with A25C, U27C, A28U, A30U
DNA 1: CAATCTGAATTCCGGTCTCCC
DNA 2: TGGTGGCTACGACGGGATT
B26: UAGAUGA (DNA:RNA)
RNA: B1 RNA with C25U, U28A, G29U, C30G
DNA 1: CAATCTGAATTCCGGTCTCCC
DNA 2: TGGTGGCTACGACGGGATT
B27: UCCUGGG (DNA:RNA)
RNA: B1 RNA with C25U, A26C, G27C, C30G, A31G
DNA 1: CAATCTGAATTCCGGTCTCCC
DNA 2: TGGTGGCTACGACGGGATT
B28: UGGGUUG (DNA:RNA)
RNA: B5 RNA with A25U, U27G, A28G, A29U, A30U, U31G
DNA 1: CAATCTGAATTCCGGTCTCCC
DNA 2: TGGTGGCTACGACGGGATT
B29: UGGGGGG (DNA:RNA)
RNA: B1 RNA with C25U, A26G, U28G, C30G, A31G
DNA 1: CAATCTGAATTCCGGTCTCCC
DNA 2: TGGTGGCTACGACGGGATT
B30: UGUUGGG (DNA:RNA)
RNA: B5 RNA with A25U, A28U, A29G, A30G, U31G
DNA 1: CAATCTGAATTCCGGTCTCCC
DNA 2: TGGTGGCTACGACGGGATT
B31: UGGUUCU (DNA:RNA)
RNA: B1 RNA with C25U, A26G, G29U, A31U
DNA 1: CAATCTGAATTCCGGTCTCCC
DNA 2: TGGTGGCTACGACGGGATT
B32: UGCUGGG (DNA:RNA)
RNA: B1 RNA with C25U, A26G, G27C, C30G, A31G
DNA 1: CAATCTGAATTCCGGTCTCCC
DNA 2: TGGTGGCTACGACGGGATT
B33: UGGUUUU (DNA:RNA)
RNA: B5 RNA with A25U, U27G, A28U, A29U, A30U
DNA 1: CAATCTGAATTCCGGTCTCCC
DNA 2: TGGTGGCTACGACGGGATT
B34: CCCCUGG (DNA:RNA)
RNA: B1 RNA with A26C, G27C, U28C, G29U, C30G, A31G
DNA 1: CAATCTGAATTCCGGTCTCCC
DNA 2: TGGTGGCTACGACGGGATT
B35: CUGGUUC (DNA:RNA)
RNA: B1 RNA with A26U, U28G, G29U, C30U, A31C
DNA 1: CAATCTGAATTCCGGTCTCCC
DNA 2: TGGTGGCTACGACGGGATT
B36: UGGGUUU (DNA:RNA)
RNA: B5 RNA with A25U, U27G, A28G, A29U, A30U
DNA 1: CAATCTGAATTCCGGTCTCCC
DNA 2: TGGTGGCTACGACGGGATT
B37: CUGGGUU (DNA:RNA)
RNA: B1 RNA with A26U, U28G, C30U, A31U
DNA 1: CAATCTGAATTCCGGTCTCCC
DNA 2: TGGTGGCTACGACGGGATT
B38: UGGGUUC (DNA:RNA)
RNA: B5 RNA with A25U, U27G, A28G, A29U, A30U, U31C
DNA 1: CAATCTGAATTCCGGTCTCCC
DNA 2: TGGTGGCTACGACGGGATT

Biological target: T1, RBFOX1 RRM
Assay: EMSA; HiTS-Eq, 1 nM pool, 10 min; buffer printed only for the single-RNA assays: 10 mM Tris pH 7.5, 150 mM NaCl, 3.4 mM EDTA, 0.001% NP-40, 30 C
Conditions: tags: His6 N-terminal (pET28a); label: 5' 32P
Summary of the method: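 Relative association constants, normalised to the cognate motif, were derived by comparing read counts of each RNA species with those of the control reaction. The RNA sequenced was the free fraction, separated by 8% native PAGE after a 10 min equilibration in 50 µL of 1 nM 5′-radiolabelled RNA (7 randomized nucleotides) with increasing concentrations of purified wild-type or mutant RbFox RRM.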

Binder	binding signal
B1	0.0149 KA relative to UGCAUGU
B2	0.00457 KA relative to UGCAUGU
B3	0.00712 KA relative to UGCAUGU
B4	0.00528 KA relative to UGCAUGU
B5	0.00281 KA relative to UGCAUGU
B6	0.0159 KA relative to UGCAUGU
B7	0.0185 KA relative to UGCAUGU
B8	0.582 KA relative to UGCAUGU
B9	0.0206 KA relative to UGCAUGU
B10	0.0176 KA relative to UGCAUGU
B11	0.0214 KA relative to UGCAUGU
B12	0.0122 KA relative to UGCAUGU
B13	0.0466 KA relative to UGCAUGU
B14	0.0461 KA relative to UGCAUGU
B15	0.0209 KA relative to UGCAUGU
B16	0.0234 KA relative to UGCAUGU
B17	0.0168 KA relative to UGCAUGU
B18	0.00898 KA relative to UGCAUGU
B19	0.0324 KA relative to UGCAUGU

Binder	binding signal
B20	0.00863 KA relative to UGCAUGU
B21	0.0208 KA relative to UGCAUGU
B22	0.00393 KA relative to UGCAUGU
B23	0.00147 KA relative to UGCAUGU
B24	0.00701 KA relative to UGCAUGU
B25	0.00582 KA relative to UGCAUGU
B26	0.0121 KA relative to UGCAUGU
B27	0.00619 KA relative to UGCAUGU
B28	0.0558 KA relative to UGCAUGU
B29	0.0192 KA relative to UGCAUGU
B30	0.00877 KA relative to UGCAUGU
B31	0.019 KA relative to UGCAUGU
B32	0.0153 KA relative to UGCAUGU
B33	0.0278 KA relative to UGCAUGU
B34	0.0109 KA relative to UGCAUGU
B35	0.0321 KA relative to UGCAUGU
B36	0.0379 KA relative to UGCAUGU
B37	0.0262 KA relative to UGCAUGU
B38	0.0352 KA relative to UGCAUGU
